For one assay, the target named is Albumin (Bos taurus) (UniProt P02769). As to the kind of experiment: bovine serum albumin binders on microarray, profiling panel, artefact control for SMM control protein annotation, biochemical, small-molecule microarray, Alexa647 label, 635/667 nm fluorescence (AID 1118).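 Further: score merges 667 nm emission intensity and signal-to-noise per printed compound spot.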 The settings on record: BSA-A647 binding, fluorescence 635 nm, higher = more signal.
The nature of assay [1]: small-molecule microarray binders of probe aXIP, primary screen, biochemical, NeuroSMM set, 635/667 nm fluorescence (AID 1119).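 Further: probe is the protein aXip251-270 applied at 1 µg/mL to compound-printed slides; binding of probe to printed compounds measured as 667 nm fluorescence plus signal to noise.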 The settings on record: higher = more signal, called active from +8 up or from −8 down.
The nature of assay [2]: small-molecule binders of probe aNOTCH3, primary screen, biochemical, small-molecule microarray, 635/667 nm fluorescence (AID 1120).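 Further: probe is a biotin-tagged antibody raised against NOTCH3 rather than NOTCH3 protein; score merges spot fluorescence near 667 nm with spot signal to noise.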 The settings on record: higher = more signal.
Assay [3] can be described thus: small-molecule binders of probe aNOTCH2, primary screen, biochemical, small-molecule microarray, 635/667 nm fluorescence (AID 1121).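 Further: score merges feature fluorescence read at 667 nm with its signal to noise.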 The settings on record: higher = more signal.
In assay [4] the target is Carbonic anhydrase 2 (Homo sapiens) (UniProt P00918). As to the kind of experiment: CAII small-molecule binders, profiling panel, biochemical, small-molecule microarray, Alexa647-labelled CAII (AID 1122). The settings on record: CAII-A647 binding fluorescence, higher = more signal.
Assay [5] is described as follows: COS7 lysate on small-molecule microarray, probe aHis, 635 nm (AID 1123).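 Further: z-score combines 667nm fluorescence intensity with signal-to-noise per printed compound spot.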 The settings on record: COS7 cell lysate, fluorescence, higher = more signal.
Assay [6] is described as follows: compound binding in COS7 lysate, probe aLAP1, primary screen, cell lysate, small-molecule microarray (AID 1124).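 Further: lysate comes from COS7 cells expressing LAP1 and is applied at 0.3 µg/mL; score merges spot fluorescence near 667 nm with signal-to-noise over triplicate slides.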 The settings on record: probe aLAP1, fluorescence, higher = more signal.
The next assay has as its system Sam68 (KHDRBS1). As to the kind of experiment: Sam68 small-molecule binders, primary screen, biochemical, small-molecule microarray, 635 nm fluorescence (AID 1125).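 Further: score merges 667 nm channel intensity with signal to noise over triplicate slides.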 The settings on record: small-molecule microarray binding, higher = more signal.
Assay [7] has as its system Chordin-like protein 2 (CHRDL2). As to the kind of experiment: CHRDL2 small-molecule binders, primary screen, biochemical, small-molecule microarray, 635 nm fluorescence (AID 1126).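 Further: printed compound slides probed with Chrdl2 protein at 4 µg/mL for 1 h at 4 C; score merges 667 nm emission intensity with signal to noise over three replicate slides.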 The settings on record: small-molecule microarray binding, fluorescence 635 nm; higher = more signal.
Assay [8] has as its target Concanavalin-A (Canavalia ensiformis) (UniProt P02866). As to the kind of experiment: ConA small-molecule binders, primary screen, artefact control for SMM control protein annotation, biochemical, small-molecule microarray, Alexa647 label, 635 nm (AID 1127).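 Further: z combines 667 nm emission intensity with signal-to-noise across three replicate slides.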 The settings on record: ConA-A647 binding fluorescence, higher = more signal.
Assay [9] in a line: anti-His antibody binders, primary screen, artefact control for SMM control protein annotation, biochemical, small-molecule microarray, 635 nm fluorescence (AID 1128).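 Further: score merges feature fluorescence with signal-to-noise for each printed compound spot.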 The settings on record: anti-His Alexa647 antibody binding, higher = more signal.
The subject of assay [10] is Human papillomavirus type 1a E7 protein (residues 1-88). As to the kind of experiment: HPV1a E7 small-molecule binders, primary screen, biochemical, small-molecule microarray, residues 1-88, 635 nm (AID 1129). The settings on record: small-molecule microarray binding, fluorescence 635 nm; higher = more signal.
Assay [11] addresses Focal adhesion kinase 1 (Homo sapiens) (UniProt Q05397). As to the kind of experiment: small-molecule microarray binders of FAK, primary screen, biochemical, 635/667 nm fluorescence, BSA, DTT (AID 1130).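 Further: composite of spot emission at 667 nm and signal to noise over triplicate slides.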 The settings on record: PTK2 binding, 635 nm fluorescence, higher = more signal.
The test system of assay [12] is Fibrinogen (Alexa647-labelled). As to the kind of experiment: fibrinogen binders on compound microarrays, profiling panel, artefact control for SMM control-protein annotation, biochemical, small-molecule microarray, 635/667 nm fluorescence (AID 1131).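 Further: z-score merges 667 nm fluorescence with per-spot signal-to-noise over triplicate slides.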 The settings on record: fibrinogen-A647 binding fluorescence, higher = more signal.
Assay [13] concerns the target Follistatin (Homo sapiens) (UniProt P19883). As to the kind of experiment: follistatin binders on small-molecule microarrays, primary screen, biochemical, small-molecule microarray, 635/667 nm fluorescence (AID 1132). The settings on record: FST binding, 635 nm fluorescence, higher = more signal.
Assay [14] deals with Fibroblast growth factor 2 (Homo sapiens) (UniProt P09038). As to the kind of experiment: FGF2 binders on small-molecule microarrays, primary screen, biochemical, small-molecule microarray, 635/667 nm fluorescence (AID 1133). The settings on record: small-molecule microarray binding, FGF2, fluorescence 635/667; higher = more signal.
Fibroblast growth factor 2 (Homo sapiens), sequence (P09038 whole entry, looked up): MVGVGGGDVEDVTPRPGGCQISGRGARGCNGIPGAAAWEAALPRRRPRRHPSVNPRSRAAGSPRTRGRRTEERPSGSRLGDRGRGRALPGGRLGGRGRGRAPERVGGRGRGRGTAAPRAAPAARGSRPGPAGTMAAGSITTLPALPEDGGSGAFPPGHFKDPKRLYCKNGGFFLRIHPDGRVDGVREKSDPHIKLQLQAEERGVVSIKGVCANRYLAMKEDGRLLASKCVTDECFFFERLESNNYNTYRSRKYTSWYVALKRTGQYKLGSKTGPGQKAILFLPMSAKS
The nature of assay [15]: mitochondrial membrane potential change in A549 cells, profiling panel, cell-based, JC-1 fluorescence, basal, 24 h, 100 nL (AID 1138).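 Further: A549 lung adenocarcinoma cells under basal conditions with no added stimulus; test concentration not given here.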 The settings on record: higher = more signal.
For the next assay, the system named is Lefty1. As to the kind of experiment: Lefty1 binders on small-molecule microarrays, primary screen, biochemical, small-molecule microarray, 635/667 nm fluorescence (AID 1139). The settings on record: small-molecule microarray binding, fluorescence 635/667; higher = more signal.
Assay [16] concerns wheat germ agglutinin (Triticum aestivum), Alexa647-labelled. As to the kind of experiment: wheat germ agglutinin binders on compound microarrays, profiling panel, artefact control for SMM control-protein annotation, biochemical, small-molecule microarray, 635/667 nm fluorescence (AID 1140).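 Further: score merges 667 nm feature emission with signal to noise over triplicate slides.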 The settings on record: WGA-A647 binding, 635 nm fluorescence, higher = more signal.
Assay [17] has as its target Luciferin 4-monooxygenase (Photinus pyralis) (UniProt P08659). As to the kind of experiment: firefly luciferase enzyme inhibitors, primary screen, biochemical, luminescence, purified enzyme, 2006 set (AID 1141).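 Further: cell-free assay with purified firefly luciferase at 100 ng per well in PBS; test concentration not given here.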 The settings on record: SteadyGlo luminescence, 30 min, higher = more signal, called active from +8 up or from −8 down.

Molecules are shown by their SMILES. Activity calls are given as the source filed them.

Follistatin (Homo sapiens), sequence (P19883 whole entry, looked up): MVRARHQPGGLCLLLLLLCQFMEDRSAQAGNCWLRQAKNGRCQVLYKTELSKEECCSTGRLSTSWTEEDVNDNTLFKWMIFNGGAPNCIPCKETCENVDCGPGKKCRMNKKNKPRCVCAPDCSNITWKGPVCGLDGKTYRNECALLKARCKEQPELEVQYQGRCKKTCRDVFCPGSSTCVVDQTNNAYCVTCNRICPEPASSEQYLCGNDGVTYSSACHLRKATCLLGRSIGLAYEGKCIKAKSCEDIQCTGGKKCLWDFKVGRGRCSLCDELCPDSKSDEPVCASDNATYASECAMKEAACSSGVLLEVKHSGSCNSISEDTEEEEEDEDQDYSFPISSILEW
Luciferin 4-monooxygenase (Photinus pyralis), sequence (P08659 whole entry, looked up): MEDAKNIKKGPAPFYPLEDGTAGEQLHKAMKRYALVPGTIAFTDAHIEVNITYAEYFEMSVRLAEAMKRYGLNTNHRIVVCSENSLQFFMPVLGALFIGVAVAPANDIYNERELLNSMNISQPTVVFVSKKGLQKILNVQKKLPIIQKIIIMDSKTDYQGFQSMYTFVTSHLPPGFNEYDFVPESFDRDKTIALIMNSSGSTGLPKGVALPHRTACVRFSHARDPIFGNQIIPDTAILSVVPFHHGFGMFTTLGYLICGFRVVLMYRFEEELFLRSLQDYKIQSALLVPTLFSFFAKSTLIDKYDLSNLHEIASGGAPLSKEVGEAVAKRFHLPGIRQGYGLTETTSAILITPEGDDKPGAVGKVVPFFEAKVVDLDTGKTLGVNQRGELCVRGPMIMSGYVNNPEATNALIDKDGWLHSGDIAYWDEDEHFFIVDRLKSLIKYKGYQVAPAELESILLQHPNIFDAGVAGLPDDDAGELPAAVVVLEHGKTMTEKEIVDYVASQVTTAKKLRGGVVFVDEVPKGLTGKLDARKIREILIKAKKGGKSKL
Albumin (Bos taurus), sequence (P02769 whole entry, looked up): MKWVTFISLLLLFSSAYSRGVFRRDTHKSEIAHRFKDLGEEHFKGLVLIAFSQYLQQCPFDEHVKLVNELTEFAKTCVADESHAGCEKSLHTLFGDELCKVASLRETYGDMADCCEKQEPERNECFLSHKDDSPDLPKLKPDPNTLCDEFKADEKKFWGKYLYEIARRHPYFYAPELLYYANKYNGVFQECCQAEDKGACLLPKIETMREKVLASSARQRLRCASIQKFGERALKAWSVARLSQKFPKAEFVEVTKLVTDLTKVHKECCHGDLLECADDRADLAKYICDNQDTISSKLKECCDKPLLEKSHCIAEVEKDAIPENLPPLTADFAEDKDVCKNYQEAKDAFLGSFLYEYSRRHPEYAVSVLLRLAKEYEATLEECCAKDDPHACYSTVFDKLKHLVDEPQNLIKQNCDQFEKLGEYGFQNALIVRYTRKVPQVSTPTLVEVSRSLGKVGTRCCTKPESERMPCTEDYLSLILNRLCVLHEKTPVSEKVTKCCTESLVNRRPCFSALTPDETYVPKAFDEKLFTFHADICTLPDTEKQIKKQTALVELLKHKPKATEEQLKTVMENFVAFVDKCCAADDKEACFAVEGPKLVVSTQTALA
Focal adhesion kinase 1 (Homo sapiens), sequence (Q05397 whole entry, looked up): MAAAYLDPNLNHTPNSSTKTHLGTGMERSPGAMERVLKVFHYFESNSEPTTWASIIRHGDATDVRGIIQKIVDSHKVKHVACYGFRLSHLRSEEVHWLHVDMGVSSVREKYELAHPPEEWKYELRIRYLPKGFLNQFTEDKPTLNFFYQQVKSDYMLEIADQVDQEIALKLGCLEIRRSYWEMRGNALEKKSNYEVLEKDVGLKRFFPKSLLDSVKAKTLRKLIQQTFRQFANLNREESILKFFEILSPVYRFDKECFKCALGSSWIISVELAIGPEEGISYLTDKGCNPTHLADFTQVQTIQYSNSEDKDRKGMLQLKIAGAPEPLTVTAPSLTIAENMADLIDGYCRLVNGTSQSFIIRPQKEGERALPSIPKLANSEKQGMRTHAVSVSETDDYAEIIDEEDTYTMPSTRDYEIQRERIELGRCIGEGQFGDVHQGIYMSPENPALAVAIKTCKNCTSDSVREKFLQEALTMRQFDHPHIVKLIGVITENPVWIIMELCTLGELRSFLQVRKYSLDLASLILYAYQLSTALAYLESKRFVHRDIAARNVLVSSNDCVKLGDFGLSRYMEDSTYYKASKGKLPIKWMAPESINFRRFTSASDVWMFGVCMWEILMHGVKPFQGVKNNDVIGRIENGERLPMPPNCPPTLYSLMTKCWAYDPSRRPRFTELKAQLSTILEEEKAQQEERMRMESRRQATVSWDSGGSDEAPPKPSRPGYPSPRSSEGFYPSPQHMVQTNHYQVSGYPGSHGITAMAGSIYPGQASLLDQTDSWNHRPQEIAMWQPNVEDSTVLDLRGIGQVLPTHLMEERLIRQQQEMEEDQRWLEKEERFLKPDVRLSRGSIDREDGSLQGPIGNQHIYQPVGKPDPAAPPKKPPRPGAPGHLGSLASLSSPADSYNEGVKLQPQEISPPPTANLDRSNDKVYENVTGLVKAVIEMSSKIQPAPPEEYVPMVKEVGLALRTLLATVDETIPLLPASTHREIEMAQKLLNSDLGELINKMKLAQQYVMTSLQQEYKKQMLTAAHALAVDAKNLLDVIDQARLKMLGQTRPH
Concanavalin-A (Canavalia ensiformis), sequence (P02866 whole entry, looked up): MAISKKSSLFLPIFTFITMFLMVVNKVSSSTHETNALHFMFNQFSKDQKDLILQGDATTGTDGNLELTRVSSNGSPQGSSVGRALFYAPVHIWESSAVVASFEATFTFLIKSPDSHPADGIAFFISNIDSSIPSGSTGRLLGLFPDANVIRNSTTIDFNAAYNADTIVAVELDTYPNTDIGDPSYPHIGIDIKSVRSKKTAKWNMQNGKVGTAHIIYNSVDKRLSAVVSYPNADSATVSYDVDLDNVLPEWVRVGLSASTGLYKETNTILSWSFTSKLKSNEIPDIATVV

As to `COc1ccc([Si](C)(C)[C@H]2[C@H](CCn3cc([C@H](O)c4ccccc4)nn3)O[C@@]3(C(=O)N(Cc4ccc(N5C(=O)c6cccc7cccc5c67)cc4)c4ccccc43)[C@@H]2C)cc1`, the composite z-score was -0.601 with Albumin (Bos taurus); -0.165 in assay [2]; -0.14 in assay [3]; 0.193 in [4]; 0.769 in assay [5]; 0.838 in assay [6]. Moreover, the composite z-score with Sam68 (KHDRBS1) is 0.131; in [7] it was -0.803; in [8], 0.115; in assay [9] it was 0.107; in [10], 0.0893; in assay [11] it was -0.254. The composite z-score in assay [12] was -0.153; in [13], -0.185; in assay [14] it was 0.768; in the assay on Lefty1 it was -0.0986; in [16], 0.0681. Besides, the composite Z-score in [1] was 0.389 (inactive). Moreover, the z-score in [15] is 2.81; in assay [17] it was -1.19 (inactive).
With `COC(=O)Cn1c(C(=O)N(C)C)cc2c1C[C@H]1CN(C(=O)c3ccccc3)[C@@](Cc3ccc(F)cc3)(C(=O)OC)[C@@H]21`, the composite z-score amounted to 0.944 with Albumin (Bos taurus); 0.541 in assay [2]; 0.267 in assay [3]; 0.884 in assay [4]; 0.56 in [5]; 0.108 in assay [6]. For the same compound, the composite z-score in the assay with Sam68 (KHDRBS1) is -0.167; in assay [7], 0.0171; in assay [8], 0.136; in assay [9] it was 2.12; in [10], 1.02; in [11], 1.25. In addition, the composite z-score in assay [12] is 0.19; in assay [13], -0.258; in [14], 0.386; in the assay on Lefty1 it was -0.278; in [16], 1.3. The composite Z-score in assay [1] was -0.155 (inactive). Also, the z-score was 0.354 in assay [15] and 0.897 (inactive) in [17].
For the compound `COCCCNC(=O)[C@@]1(Cc2ccccc2CN=[N+]=[N-])N=C(c2ccc(OCCCO)cc2)O[C@H]1c1ccccc1`, the composite z-score is 0.954 with Albumin (Bos taurus); 0.269 in assay [2]; -0.0006 in assay [3]; 0.254 in assay [4]; 2.85 in [5]; 0.832 in [6]. For the same compound, the composite z-score in the assay on Sam68 (KHDRBS1) is 1.3; in [7] it was -0.751; in [8], 1.03; in assay [9] it was 1.75; in assay [10] it was 1.23; in [11], 0.895. For the same compound, the composite z-score was determined as 0.991 in assay [12]; 1.25 in [13]; 0.14 in [14]; 0.365 with Lefty1; 0.73 in assay [16]. In addition, the composite Z-score in assay [1] is 0.443 (inactive). For the same compound, the figures for the z-score in [15] and in assay [17] were -0.0671 and 0.094 (inactive), respectively.
Take `CCCNC(=O)[C@@H]1c2ccccc2C(=O)N(C(C)C)[C@H]1c1ccc(CO)cc1`: the composite z-score in the assay with Albumin (Bos taurus) was -0.342; in [2], -0.0728; in assay [3], -0.0567; in assay [4], 0.322; in [5], 0.113; in assay [6] it was 0.784. In addition, the composite z-score in the assay on Sam68 (KHDRBS1) is 0.437; in assay [7] it was -0.605; in assay [8] it was 0.208; in assay [9], 3; in assay [10], -0.645; in assay [11], -0.19. For the same compound, the composite z-score in [12] was -0.29; in assay [13], -0.577; in [14] it was -0.517; with Lefty1, -0.371; in [16], -0.03. The composite Z-score in assay [1] was 0.251 (inactive). In addition, the z-score in [15] is 1.39; in assay [17], 0.407 (inactive).
With `Cc1ccc(S[C@]2(C(=O)NCC(F)(F)F)CC(=O)N(Cc3ccccc3C(F)(F)F)[C@@H]2c2ccc(CO)cc2I)cc1`, the composite z-score was 0.88 in the assay with Albumin (Bos taurus); -0.3 in [2]; -0.14 in assay [3]; 0.968 in assay [4]; 0.616 in assay [5]; 0.116 in assay [6]. For the same compound, the composite z-score in the assay on Sam68 (KHDRBS1) is -0.486; in [7], -1.41; in [8] it was -0.35; in [9] it was -0.227; in assay [10], -0.727; in assay [11] it was -0.604. The composite z-score in assay [12] is -0.992; in assay [13] it was -0.638; in assay [14], -1.08; in the assay on Lefty1, -0.745; in assay [16], -0.154. In [1], the composite Z-score was -0.0127 (inactive). Further, the z-score is 1.17 in [15] and 0.84 (inactive) in assay [17].

These data come from PubChem BioAssay.
